Reference: PubChem BioAssay (NCI)
About 79,000 compounds went through this panel and 15% of them were active in at least one assay; those are over-represented in the sample as a whole. Active and inactive are the calls of the source. Rule as the data show it: active = growth inhibition above about 70%; inactive = the rest.

Legend:
[1] = NCI Yeast Anticancer Drug Screen. Data for the rad50 strain (AID 155);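 also: 0% = growth of vehicle-only cultures of the same strain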; conditions: S. cerevisiae rad50 strain growth inhibition; at 50.0 µM; active compounds read high
Summary of the method: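 Growth of the mutant yeast was measured after compound exposure and referenced to vehicle-treated cultures.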

[2] = NCI Yeast Anticancer Drug Screen. Data for the mec2-1 strain (AID 157); conditions: S. cerevisiae mec2-1 strain, at 50.0 µM, active compounds read high
Summary of the method: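 Strain: mec2-1 (DNA repair/cell cycle alteration). Compound exposure, then growth measured; inhibition expressed relative to vehicle.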

[3] = NCI Yeast Anticancer Drug Screen. Data for the sgs1 mgt1 strain (AID 161);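 also: 0% = growth of cultures given vehicle only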; conditions: S. cerevisiae sgs1 mgt1 strain, at 50.0 µM, active compounds read high
Summary of the method: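 Mutant yeast exposed to compound; growth scored against vehicle-only wells.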

[4] = NCI Yeast Anticancer Drug Screen. Data for the cln2 rad14 strain (AID 165);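 also: 0% = growth equal to vehicle treated cultures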; conditions: S. cerevisiae cln2 rad14 strain, at 50.0 µM, active compounds read high
Summary of the method: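 Compounds are applied to the cln2 rad14 yeast strain, and growth is then compared with that of vehicle-treated cultures to give inhibition.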

[5] = NCI Yeast Anticancer Drug Screen. Data for the bub3 strain (AID 167); conditions: S. cerevisiae bub3 mutant strain, at 50.0 µM, active compounds read high
Summary of the method: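 Whole-cell yeast assay. The mutant strain was incubated with compounds, and growth inhibition was determined by comparison with vehicle-treated cells.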

[6] = NCI Yeast Anticancer Drug Screen. Data for the mlh1 rad18 strain (AID 175); conditions: S. cerevisiae mlh1 rad18 strain growth inhibition; at 50.0 µM; active compounds read high
Summary of the method: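 Read-out is yeast growth inhibition, calculated against vehicle-only controls. The compound was applied to a strain engineered with DNA damage repair alterations.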

Measured: growth inhibition

CCOc1ccccc1NC(C)=O
inactive: [1] -6.5% | [2] 6.1% | [3] 2.2% | [4] -13.4% | [5] -14.6% | [6] -0.75%

O=[N+]([O-])c1ccc(/C(CBr)=N/N2CCCCCC2)cc1
inactive: [1] -1.05% | [2] -16.9% | [3] -19.7% | [4] 7.9% | [5] -15.8% | [6] -4.55%

Cc1ccc(S(=O)(=O)N/N=C/c2oc(-c3ccccc3Cl)c(-c3ccccc3Cl)c2[N+](=O)[O-])cc1
inactive: [1] 54.2% | [2] 45.3% | [3] 58.5% | [4] 38.4% | [5] 41.5% | [6] 48.1%

CN(C)N=Nc1c(F)cc(F)c(F)c1F
inactive: [1] 4.75% | [2] 3.35% | [3] -9% | [4] -14.2% | [5] 7.3% | [6] -4.05%

CC1CC2=C(C(=O)c3ccccc3C2=O)C(C)O1 (stereo not given)
inactive: [1] 3.15% | [2] -29.5% | [3] -4.4% | [4] -31.7% | [5] 41.5% | [6] 9.1%

O=[N+]([O-])c1cc2no[n+]([O-])c2cc1N1CCOCC1
active: [1] 98.8% | [2] 99.3% | [3] 99.2% | [4] 98.4% | [5] 99% | [6] 99.2%

COC1C(O)CC(OC2C(C)OC(Oc3cc(O)c4c(O)c5c(cc4c3)C[C@@H]([C@H](OC)C(=O)[C@@H](O)[C@@H](C)O)[C@H](OC3CC(OC4CC(OC6CC(C)(O)C(O)C(C)O6)C(O)C(C)O4)C(O)C(C)O3)C5=O)CC2OC(C)=O)OC1C (stereo not given in full)
inactive: [1] -7.9% | [2] -3.45% | [3] -32.9% | [4] 10% | [5] 2.45% | [6] 0.4%

O=C(O)COc1cccc2ccccc12
inactive: [1] 5.25% | [2] -18.6% | [3] -0.7% | [4] -24.6% | [5] 1.75% | [6] 14.7%

O=C(O)C(Cc1ccccc1)c1ccccc1 (stereo not given)
inactive: [1] -39.4% | [2] -12.4% | [3] -11.8% | [4] -21.4% | [5] 9.4% | [6] 2.85%

NC(=S)N/N=C/c1cc([N+](=O)[O-])ccc1O
inactive: [1] 1.95% | [2] -3.4% | [3] 25.9% | [4] 51% | [5] 8.5% | [6] -87.9%

CC1(CCl)Nc2ccccc2C(=O)N1c1ccc(F)cc1 (stereo not given)
inactive: [1] -7.55% | [2] -21.9% | [3] -0.9% | [4] 1.4% | [5] 14.6% | [6] -3.35%

C[N+](C)([O-])Cc1cccc(NC(=O)c2ccc(C(=O)Nc3cccc(C[N+](C)(C)[O-])c3)cc2)c1
inactive: [1] -4.3% | [2] 1.25% | [3] -8.2% | [4] 1.3% | [5] -12.8% | [6] -7.95%

CC(=O)CC(C)=NCCCCN=C(C)CC(C)=O
inactive: [1] -12.6% | [2] -29.1% | [3] 5.55% | [4] 5.35% | [5] -25.2% | [6] -17.3%

CCCCCCCCC(Br)C(Br)CCCCCCCC(=O)NCCCOC (stereo not given)
inactive: [1] -2.45% | [2] -13.5% | [3] 1.95% | [4] -33.1% | [5] 1.95% | [6] 18.3%

S=C1NCC(c2ccccc2)CN1
inactive: [1] 0.5% | [2] 1.65% | [3] -2.55% | [4] 19.9% | [5] -7.95% | [6] -5.9%

O=C(N=Nc1c(O)[nH]c2c(Cl)cc(Cl)cc12)C(=O)Nc1cccc(C(F)(F)F)c1
inactive: [1] -8.85% | [2] -14% | [3] -24.6% | [4] 13.8% | [5] -23.8% | [6] -14%

O=C(Nc1cccc(Cl)c1)Sc1c(Cl)c(Cl)c(Cl)c(Cl)c1Cl
inactive: [1] 24.4% | [2] 17.3% | [3] 26.4% | [4] 29.2% | [5] 7.3% | [6] 34.8%

C1CCc2[nH]nc(-c3n[nH]c4c3CCCCC4)c2CC1
inactive: [1] 9.25% | [2] 3.35% | [3] 19.9% | [4] 9.95% | [5] 12.3% | [6] 18.5%

COC(=O)c1cc(=O)c2ccc(Cl)cc2[nH]1
inactive: [1] -8.05% | [2] 4.05% | [3] -10.9% | [4] -14.6% | [5] -18.3% | [6] -25.3%

Nc1cccc2c1-c1ccc([N+](=O)[O-])cc1C2=O
inactive: [1] 7.6% | [2] 18.4% | [3] -6.25% | [4] 5.5% | [5] 5.55% | [6] 4.25%

COc1ccc(-c2nnc(CCCCCCCCc3nnc(-c4ccc(OC)cc4)n3N)n2N)cc1
inactive: [1] -8.05% | [2] -23.9% | [3] -9.45% | [4] 0.8% | [5] -2.7% | [6] -1%

O=[N+]([O-])/C(Cl)=C(/C(Cl)=C(Cl)Cl)N1CCOCC1
inactive: [1] 5.55% | [2] 4.8% | [3] 44% | [4] 6.35% | [5] 23.9% | [6] 11.7%

CN(C)c1ncnc2c1ncn2C1OC(CO)C(N)C1O (stereo not given)
inactive: [1] 19.2% | [2] 3% | [3] 26.1% | [4] 0.55% | [5] 28.5% | [6] 20.6%

CC(C)(C)N(Cc1ccccc1)C(=O)Nc1ccccc1
inactive: [1] 6.45% | [2] 3.95% | [3] 21.5% | [4] 1.35% | [5] 32.3% | [6] 7.4%

CC1CCC(C(C)C)C(NC(=O)c2cccnc2)C1 (stereo not given)
inactive: [1] 8.3% | [2] -7.45% | [3] -2.75% | [4] 13.9% | [5] 14.4% | [6] 8.75%

Cc1ccc(-n2c(O)c(N=Nc3ccccc3)c(=O)n(-c3ccccc3)c2=S)cc1
inactive: [1] 20.1% | [2] -15.7% | [3] 51.4% | [4] -30.7% | [5] -9.2% | [6] -9.85%

CC1CCC(O)CC1C (stereo not given)
inactive: [1] -17.9% | [2] -24.6% | [3] -57% | [4] 27.2% | [5] -33.6% | [6] -10.1%

OCC12OCC(O1)C(O)C(O)C2O (stereo not given)
inactive: [1] -14.6% | [2] 2.2% | [3] 1.35% | [4] -9.35% | [5] -4.05% | [6] -16.8%

CC(O)C(O)C(O)C(=O)C=O (stereo not given)
inactive: [1] 5.8% | [2] 29.1% | [3] 6.1% | [4] 14.2% | [5] -25.4% | [6] 10.4%

N#Cc1nc(-c2ccccc2)c(-c2ccccc2)nc1C#N
inactive: [1] 3.15% | [2] 9.8% | [3] 0.6% | [4] -7.05% | [5] 13.9% | [6] -0.6%

NC(N)=NS(=O)(=O)c1ccc(Nc2c3ccccc3nc3c(C(=O)N4CCN(CCO)CC4)cccc23)cc1
inactive: [1] -0.4% | [2] -7.8% | [3] 2.95% | [4] 22.4% | [5] -5% | [6] -11.2%

O=C(Oc1c(Cl)cc(Cl)cc1Cl)c1ccc([N+](=O)[O-])cc1
inactive: [1] 9.2% | [2] 10.8% | [3] 5.45% | [4] -8.65% | [5] -9.45% | [6] -1.15%

NCC(=O)c1c[nH]c(=O)[nH]c1=O
inactive: [1] -8.85% | [2] -5.05% | [3] -12.2% | [4] -42.5% | [5] -10.3% | [6] 4.4%

O=C(NC(c1ccccc1)c1cccs1)c1cccs1 (stereo not given)
inactive: [1] -2.95% | [2] -4.45% | [3] 1.05% | [4] -38.4% | [5] 30.1% | [6] 3.95%

CS(=O)(=O)C(C#N)c1nc2ccccc2nc1Cl (stereo not given)
inactive: [1] -20.6% | [2] -17.7% | [3] -53.1% | [4] -9.6% | [5] -42% | [6] -30.6%

CCOC1(C)OC2OC(COC(C)=O)C(OC(C)=O)C(OC(N)=O)C2O1 (stereo not given)
inactive: [1] -11.8% | [2] 0.05% | [3] -5.75% | [4] -34% | [5] -1.15% | [6] 15.2%

CC(C)(C)OC(=O)CNC(=O)C(CSC(c1ccccc1)(c1ccccc1)c1ccccc1)N1C(=O)c2ccccc2C1=O (stereo not given)
active: [5] 73.6%
inactive: [1] 45.9% | [2] 32.5% | [3] 46.2% | [4] 31.9% | [6] 49.5%

CSc1cccc(NC(=S)NN/C(=N/S(=O)(=O)c2ccccc2)N2CCCC2)c1
inactive: [1] 6.3% | [2] -17.6% | [3] -1.35% | [4] 2.3% | [5] -2.9% | [6] -1.2%

N#CC(=C1CCN(Cc2ccccc2)CC1)c1ccccc1
inactive: [1] 37.2% | [2] 12.7% | [3] 44.8% | [4] 47.6% | [5] 63.5% | [6] 35.2%

O=[N+]([O-])c1ccc(/C=N\N=C\c2ccco2)cc1
inactive: [1] 1.85% | [2] 16.8% | [3] -4.35% | [4] -50.1% | [5] -9.9% | [6] 4.95%
